# Records with an inconclusive call do not appear. Active and inactive are the calls of the source. Rule for the calls: active = hit-call score of the fitted dose curve at least 0.9, where 1 is the maximum; inconclusive = response in the unintended direction; inactive = score below 0.9.
# Key:
# [1] = molecular target: chimpanzee Androgen Receptor (AR), AR (gene 747460) (UniProt O97775); experiment: NVS_NR_cAR: NovaScreen (NVS) Nuclear Receptor Binding Assay for chimpanzee Androgen Receptor (AR) (AID 2283346);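 note: radioligand displacement from AR measured by scintillation counting in a cell-free assay; a loss of bound radioligand signal versus DMSO counts as binding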
# Outline: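 Cell-free competition binding with insect-cell (Sf9/Sf21) extracted chimpanzee AR; scintillation signal from lysate at 72 h. Screened in duplicate at 25 uM, then concentration-response for actives; fitting relative to DMSO.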
# [2] = molecular target: Estrogen receptor (Homo sapiens) (UniProt P03372); experiment: OT_ER_ERaERa_1440: Odyssey Thera (OT) 24-hour HEK293T Protein-Complementation Assay for Estrogen Receptor-alpha/-alpha Homodimer (AID 2283349);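 note: hits raise fluorescence above DMSO for agonists and antagonists alike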
# Outline: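 HEK293T, stable ERα LBD (aa 310-547) homodimer PCA; 24 h compound exposure; mean fluorescence intensity (nuclear for agonists, nuclear plus cytoplasmic for antagonists) vs vehicle; positive fitting direction, DMSO baseline.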
# [3] = molecular target: Estrogen receptor (Homo sapiens) (UniProt P03372); experiment: OT_ER_ERaERa_0480: Odyssey Thera (OT) 8-hour HEK293T Protein-Complementation Assay for Estrogen Receptor-alpha/-alpha Homodimer (AID 2283351);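 note: rise in fluorescence from reassembled reporter fragments on ERα LBD homodimer in nucleus or whole cell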
# Outline: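 Cells were treated for 8 hours, then imaged on a laser scanning plate cytometer. Complementation of reporter fragments fused to the human ERα ligand-binding domain (residues 310-547) in HEK293T gave fluorescence, and gain of signal over vehicle was fitted.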
# [4] = molecular target: Estrogen receptor (Homo sapiens) + Estrogen receptor beta (Homo sapiens) (UniProt P03372+Q92731); experiment: OT_ER_ERaERb_0480: Odyssey Thera (OT) 8-hour HEK293T Protein-Complementation Assay for Estrogen Receptor-alpha/-beta Heterodimer (AID 2283352)
# Outline: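 HEK293T cells expressing ER-alpha/ER-beta LBD fusions to complementary reporter fragments were dosed with compound for 8 hours. Heterodimer formation was read as increased nuclear (agonist) or nuclear plus cytoplasmic (antagonist) mean fluorescence intensity versus DMSO vehicle.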
# [5] = molecular target: Estrogen receptor (Homo sapiens) (UniProt P03372); experiment: NVS_NR_hER: NovaScreen (NVS) Nuclear Receptor Binding Assay for human Estrogen Receptor (ER) (AID 2283348)
# Outline: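 Cell-free MCF7-derived ER preparation, specific radioligand displaced by test compound, read by scintillation counting 18 h post-dosing. Duplicate single-point 25 uM screen, then concentration-response confirmation; DMSO baseline.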
# [6] = molecular target: Bile acid receptor (Homo sapiens) (UniProt Q96RI1); experiment: NVS_NR_hFXR_Agonist: NovaScreen (NVS) Nuclear Receptor Binding Assay for human Farnesoid X Receptor Agonism (FXR) (AID 2283347)
# Outline: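 Agonist-mode FXR assay read by time-resolved FRET 1 h after compound addition, using isolated human receptor protein without cells. Duplicate 25 uM single-point primary screen, concentration series for confirmed actives; DMSO as baseline.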
# Chain of Estrogen receptor (Homo sapiens) + Estrogen receptor beta (Homo sapiens) (P03372 whole entry, looked up, the tested form may be a part): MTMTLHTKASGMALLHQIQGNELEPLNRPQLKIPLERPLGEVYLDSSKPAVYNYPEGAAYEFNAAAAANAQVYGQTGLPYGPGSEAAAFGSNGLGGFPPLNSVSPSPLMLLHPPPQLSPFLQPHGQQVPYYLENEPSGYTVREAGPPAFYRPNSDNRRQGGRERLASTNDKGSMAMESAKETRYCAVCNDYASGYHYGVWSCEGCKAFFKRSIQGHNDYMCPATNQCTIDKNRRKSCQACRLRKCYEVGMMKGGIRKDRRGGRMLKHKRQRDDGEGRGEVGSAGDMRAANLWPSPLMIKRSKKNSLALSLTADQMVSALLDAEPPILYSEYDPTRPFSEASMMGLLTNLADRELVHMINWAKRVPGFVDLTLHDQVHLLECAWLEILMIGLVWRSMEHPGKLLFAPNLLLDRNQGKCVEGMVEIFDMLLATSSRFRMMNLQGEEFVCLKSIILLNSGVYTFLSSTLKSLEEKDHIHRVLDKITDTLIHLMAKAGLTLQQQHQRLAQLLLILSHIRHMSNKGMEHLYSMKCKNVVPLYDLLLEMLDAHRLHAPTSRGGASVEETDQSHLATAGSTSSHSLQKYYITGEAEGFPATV
# Chain of Estrogen receptor (Homo sapiens) + Estrogen receptor beta (Homo sapiens) (Q92731 whole entry, looked up, the tested form may be a part): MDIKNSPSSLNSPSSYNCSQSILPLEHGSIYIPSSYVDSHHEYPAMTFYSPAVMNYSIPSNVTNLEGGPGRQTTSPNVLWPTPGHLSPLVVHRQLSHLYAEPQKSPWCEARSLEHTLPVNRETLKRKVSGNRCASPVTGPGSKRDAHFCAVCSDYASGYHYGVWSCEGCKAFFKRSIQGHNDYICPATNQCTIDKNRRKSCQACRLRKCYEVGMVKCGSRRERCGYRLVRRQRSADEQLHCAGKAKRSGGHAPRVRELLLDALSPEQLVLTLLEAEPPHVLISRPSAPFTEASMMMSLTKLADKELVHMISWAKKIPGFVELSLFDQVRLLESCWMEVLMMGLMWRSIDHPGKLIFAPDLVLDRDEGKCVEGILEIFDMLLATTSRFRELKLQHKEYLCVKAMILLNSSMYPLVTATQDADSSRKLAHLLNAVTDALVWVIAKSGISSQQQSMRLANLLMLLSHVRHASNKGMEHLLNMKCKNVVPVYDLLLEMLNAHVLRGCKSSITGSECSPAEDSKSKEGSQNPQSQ
# Chain of Estrogen receptor (Homo sapiens) (P03372 whole entry, looked up, the tested form may be a part): as the sequence (P03372 whole entry, looked up, the tested form may be a part) above
# Chain of chimpanzee Androgen Receptor (AR), AR (gene 747460) (O97775 whole entry, looked up): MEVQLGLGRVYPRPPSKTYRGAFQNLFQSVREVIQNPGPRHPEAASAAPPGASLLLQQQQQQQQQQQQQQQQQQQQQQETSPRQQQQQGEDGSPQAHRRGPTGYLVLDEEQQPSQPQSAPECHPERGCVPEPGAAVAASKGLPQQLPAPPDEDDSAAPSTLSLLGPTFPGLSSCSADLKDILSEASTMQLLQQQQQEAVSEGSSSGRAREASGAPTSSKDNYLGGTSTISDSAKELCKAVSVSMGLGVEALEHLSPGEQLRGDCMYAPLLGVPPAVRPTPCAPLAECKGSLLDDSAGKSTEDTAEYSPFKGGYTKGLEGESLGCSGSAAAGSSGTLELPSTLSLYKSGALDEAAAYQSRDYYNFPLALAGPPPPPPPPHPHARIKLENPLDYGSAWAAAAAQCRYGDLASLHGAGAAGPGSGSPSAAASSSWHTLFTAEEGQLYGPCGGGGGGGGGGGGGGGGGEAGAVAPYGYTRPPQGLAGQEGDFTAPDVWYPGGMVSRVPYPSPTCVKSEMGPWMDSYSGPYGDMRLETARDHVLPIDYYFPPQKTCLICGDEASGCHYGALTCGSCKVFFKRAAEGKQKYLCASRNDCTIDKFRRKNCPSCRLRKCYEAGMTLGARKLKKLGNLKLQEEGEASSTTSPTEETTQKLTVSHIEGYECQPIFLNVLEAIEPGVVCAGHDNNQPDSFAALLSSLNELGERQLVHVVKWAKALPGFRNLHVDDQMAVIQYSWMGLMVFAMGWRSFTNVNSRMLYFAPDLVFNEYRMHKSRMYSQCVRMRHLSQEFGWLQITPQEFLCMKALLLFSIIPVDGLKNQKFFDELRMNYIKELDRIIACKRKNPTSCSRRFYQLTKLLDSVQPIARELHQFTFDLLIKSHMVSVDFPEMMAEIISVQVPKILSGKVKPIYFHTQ
# Chain of Bile acid receptor (Homo sapiens) (Q96RI1 whole entry, looked up): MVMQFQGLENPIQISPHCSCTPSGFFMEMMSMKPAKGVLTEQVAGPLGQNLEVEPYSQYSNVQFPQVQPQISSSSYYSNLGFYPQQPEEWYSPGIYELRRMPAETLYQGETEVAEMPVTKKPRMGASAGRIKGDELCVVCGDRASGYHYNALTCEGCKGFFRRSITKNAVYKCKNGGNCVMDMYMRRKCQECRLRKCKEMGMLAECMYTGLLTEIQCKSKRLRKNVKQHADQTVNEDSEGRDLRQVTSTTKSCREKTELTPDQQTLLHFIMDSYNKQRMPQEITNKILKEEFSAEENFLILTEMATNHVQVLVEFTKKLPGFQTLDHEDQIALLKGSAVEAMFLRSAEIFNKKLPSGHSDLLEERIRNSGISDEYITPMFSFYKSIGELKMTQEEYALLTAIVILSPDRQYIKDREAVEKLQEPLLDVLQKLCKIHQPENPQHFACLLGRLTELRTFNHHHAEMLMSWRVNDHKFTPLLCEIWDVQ
smiles,measurement,setting,value
Cc1ccccc1C(=O)Nc1cccc(OC(C)C)c1,outcome,[1],inactive
same,outcome,[2],inactive
same,outcome,[3],inactive
same,outcome,[4],inactive
CC(C)c1ccc(CO)cc1,outcome,[5],inactive
CCOP(=S)(OCC)SCSP(=S)(OCC)OCC,outcome,[5],inactive
same,outcome,[2],inactive
same,AC50,[3],6960 nM (active)
same,AC50,[4],10700 nM (active)
CCC1(c2ccc(N)cc2)CCC(=O)NC1=O (centres undefined),outcome,[5],inactive
same,outcome,[2],inactive
same,outcome,[3],inactive
CC(C)(C)c1cc(O)ccc1O,outcome,[5],inactive
same,outcome,[2],inactive
same,outcome,[3],inactive
NNC(=S)NN,outcome,[5],inactive
same,outcome,[2],inactive
same,outcome,[3],inactive
CC(C)(c1ccccc1)c1ccc(O)c(C(C)(C)c2ccccc2)c1,outcome,[5],inactive
same,outcome,[2],inactive
same,outcome,[3],inactive
same,outcome,[4],inactive
CNC(=O)O/N=C/C(C)(C)S(C)=O (centres undefined),outcome,[1],inactive
same,outcome,[2],inactive
same,outcome,[3],inactive
same,outcome,[4],inactive
C=CC(=O)OCCCCCC(C)C,outcome,[5],inactive
same,outcome,[2],inactive
same,outcome,[3],inactive
same,outcome,[4],inactive
O=C(CCl)CCl,outcome,[5],inactive
CC(C)(OO)c1ccccc1,outcome,[5],inactive
same,outcome,[2],inactive
same,outcome,[3],inactive
CCC(C)(C)c1ccc(O)c(C(C)(C)CC)c1,outcome,[6],inactive
same,outcome,[5],inactive
same,outcome,[2],inactive
same,outcome,[3],inactive
C[C@H]1CCCC(=O)CCC/C=C/c2cc(O)cc(O)c2C(=O)O1,AC50,[5],2.45 nM (active)
same,AC50,[2],460 nM (active)
same,AC50,[3],291 nM (active)
same,AC50,[4],55.8 nM (active)
COC(=O)c1sccc1S(=O)(=O)NC(=O)Nc1nc(C)nc(OC)n1,outcome,[5],inactive
same,outcome,[2],inactive
same,outcome,[3],inactive
same,outcome,[4],inactive
BrCCBr,outcome,[5],inactive
same,outcome,[2],inactive
same,outcome,[3],inactive
O=C/C=C/c1ccccc1,outcome,[2],inactive
same,outcome,[3],inactive
CC(C)OC(=O)Nc1ccccc1,outcome,[2],inactive
same,outcome,[3],inactive
CCOC(=O)/C=C(C)/C=C/C[C@@H](C)CCCC(C)C,outcome,[5],inactive
